Test results: PubChem BioAssay AID1259421 (Broad Institute, 2018)
Several values for one entry are separate records, joined by “and”; a condition that tells them apart may be missing. Equal entries are not always repeated. In all, about 6,400 compounds went through this assay and about 610 (9.5%) were called active. Rule as the data show it: active = activity change below about -70%; inconclusive = no clear call, values can overlap the other calls; inactive = above that. The list comes from a sample in which actives are over-represented; it also holds similar structures and randomly drawn compounds. Where a structure was tested more than once in an assay, its records may differ in their call. *1 amine or outer side, *2 acyl side, *3 side chain or, on linkers, in order; H or OH if unused. Where a SMILES comes first, the peptide text is derived from it. Side-chain parts run from the residue outwards. [ ]: non-standard residue; d: D form. The star is where a group is joined. Ethylenediamine = C(CN[*:2])N[*:1]; Hyp = O=C(O)[C@@H]1C[C@@H](O)CN1; Phg = N[C@H](C(=O)O)c1ccccc1; CO = O=C([*:1])[*:2]; Bn = c1ccc(C*)cc1

Experiment: Toxoplasma gondii ME49Luc growth in HeLa cells, luciferase, no IFN-y, primary screen (AID 1259421)
Conditions: T. gondii ME49Luc in HeLa, 72 h, stronger effect = lower value, concentration not given here

Row | Structure (SMILES) | activity change, negative = inhibition
1 | Cc1nc2sccn2c(=O)c1CCN1CCC(=C(c2ccc(F)cc2)c2ccc(F)cc2)CC1 | -60.2% (inactive) and 18.5% (inactive)
2 | NCCNS(=O)(=O)c1cccc2c(Cl)cccc12 | -0.625% (inactive)
3 | O=C(O)CC/C=C/CC1COC(c2ccccc2Cl)OC1c1ccccc1O (centres undefined) | 11.4% (inactive)
4 | CCCC(O)C(CC)CO (centres undefined) | 5.56% (inactive)
5 | C#C[C@]1(O)CCC2C3CCc4cc(OC)ccc4C3CC[C@@]21C (some centres undefined) | 7.57% (inactive)
6 | NCCCC[C@@H]1NC(=O)[C@@H](Cc2c[nH]c3ccccc23)NC(=O)[C@H](c2ccccc2)NC(=O)[C@@H]2C[C@@H](OC(=O)NCCN)CN2C(=O)[C@H](Cc2ccccc2)NC(=O)[C@H](Cc2ccc(OCc3ccccc3)cc2)NC1=O (cyclo([Hyp]([CO-Ethylenediamine])[Phg][dW]KY(Bn)F)) | 9.07% (inactive)
7 | CCCc1nc(C(C)(C)O)c(C(=O)OCc2oc(=O)oc2C)n1Cc1ccc(-c2ccccc2-c2nn[nH]n2)cc1 | 2.42% (inactive) and 2.73% (inactive)
8 | OC1C(O)C(O)C(O)C(O)C1O (centres undefined) | 18.3% (inactive)
9 | Cc1cc(F)c(Nc2ncnc3cc(OCc4ccccc4)ccc23)cc1O | -65.2% (inactive) and -70.4% (active)
10 | C[C@@]1(c2nc3c(C(N)=O)cccc3[nH]2)CCCN1 | 0.526% (inactive)
11 | COc1cc2c(cc1OC)C(=O)CC2 | 4.96% (inactive)
12 | CC(C)C1CCC(C(=O)N[C@H](Cc2ccccc2)C(=O)O)CC1 (some centres undefined) | 20.3% (inactive)
13 | COc1ccc(CCN(C)CCCOc2ccc(S(=O)(=O)c3c(C(C)C)c4ccccc4n3C)cc2)cc1OC | -76.5% (active)
14 | COc1ccccc1N1CCN(CC2CN3C(=O)N(C)c4ccccc4C3=N2)CC1 (centres undefined) | 1.95% (inactive)
15 | CC(=O)O[C@]1(C(C)=O)CC[C@H]2[C@@H]3C=CC4=CC(=O)CC[C@]4(C)[C@H]3CC[C@@]21C | 8.87% (inactive)
16 | O=C(Nc1cc2cc[nH]c2cn1)c1ccccc1 | -32.1% (inactive)
17 | Oc1cc(O)c2c(c1)O[C@H](c1ccc(O)c(O)c1)[C@H](O)[C@H]2c1c(O)cc(O)c2c1O[C@H](c1ccc(O)c(O)c1)[C@@H](O)C2 | -71.6% (active)
18 | Cc1cc2c(OCC(CNC(C)(C)C)OC(=O)c3ccccc3)cccc2[nH]1 (centres undefined) | 18.3% (inactive)
19 | CN1CCN(CCC=C2c3ccccc3Sc3ccc(S(=O)(=O)N(C)C)cc32)CC1 | 25.4% (inactive) and 73.8% (inactive)
20 | O/N=C/c1cc[n+](COC[n+]2ccc(/C=N/O)cc2)cc1 | 8.88% (inactive)
21 | CC(C)[C@H](C(=O)Nc1ccc(C(=O)NO)cc1)c1ccccc1 | -78.5% (active)
22 | CCCCCCCCCCCCCCOS(=O)(=O)O | 8.96% (inactive)
23 | COc1ccc2c(c1)CCC1C2CC[C@@]2(C)C1CC[C@@H]2O (some centres undefined) | -9.49% (inactive)
24 | COc1c(-c2ccc3cc(NS(C)(=O)=O)ccc3c2)cc(-n2ccc(=O)[nH]c2=O)cc1C(C)(C)C | 17.6% (inactive)
25 | O=C(c1ccc(CN2CCOCC2)cc1)N1CCN(C2CC2)CC1 | 10.6% (inactive)
26 | NC1=N[C@H]2[C@H](CS[C@H]2CCCCC(=O)O)N1 | 20.2% (inactive)
27 | C=C1C(=O)O[C@@H]2[C@H]3C(C)=CC[C@@]34O[C@@]4(C)CC[C@@H]12 | 18.9% (inactive)

Row | Structure (SMILES) | activity change, negative = inhibition
28 | CC(C)N=C(N)/N=C(\N)Nc1ccc(Cl)cc1 | 13.8% (inactive) and 11.1% (inactive)
29 | CCN(CC)CCCCC1CCN(CC(=O)N2c3ccccc3C(=O)Nc3cccnc32)CC1 | 11.7% (inactive) and 11.5% (inactive)
30 | CC(C)(C)Cn1c(N)nc2ccc(-c3[nH]c(C(C)(C)C)nc3-c3ccc(F)cc3)nc21 | -83.7% (active)
31 | C/C(=N\NC(=O)[C@@H]1C(=O)NC[C@H]1c1ccccc1)c1cccc(Br)c1 | 1.33% (inactive)
32 | CCc1cn([C@H]2C[C@H](O)[C@@H](CO)O2)c(=O)[nH]c1=O | 13.9% (inactive)
33 | CC1(C)[C@@H](O)CC[C@]2(C)[C@H]3C(=O)C=C4[C@@H]5C[C@@](C)(C(=O)O)CC[C@]5(C)CC[C@@]4(C)[C@]3(C)CC[C@@H]12 | 6.44% (inactive)
34 | CC(C)NC[C@@H](O)c1ccc(NS(C)(=O)=O)cc1 | 2.38% (inactive)
35 | Cc1cc(-c2cc(OC(=O)c3ccccc3)ccc2Cl)cc2nnc(Nc3ccc(OCCN4CCCC4)cc3)nc12 | 7.81% (inactive)
36 | Clc1ccc(C(Cn2ccnc2)OCc2ccsc2Cl)c(Cl)c1 (centres undefined) | -28.7% (inactive) and -2.79% (inactive)
37 | Cc1cc(-c2cc(O)ccc2Cl)cc2nnc(Nc3ccc(OCCN4CCCC4)cc3)nc12 | -89.7% (active)
38 | O=C(NO)c1cnc(N2CCN(S(=O)(=O)c3ccc4ccccc4c3)CC2)nc1 | -82.9% (active)
39 | O=C(Nc1cccnn1)N1CCC(=Cc2cccc(Oc3ccc(C(F)(F)F)cn3)c2)CC1 | -18.9% (inactive)
40 | O=C(O)Cc1ccc(OCCNC[C@H](O)c2ccccc2)cc1 | 15.6% (inactive) and 5.18% (inactive)
41 | Nc1nccc(Oc2ccc(NC(=O)c3c[nH]cc(-c4ccc(F)cc4)c3=O)cc2F)c1Cl | -76.8% (active)
42 | COc1cc(/C=C(/C#N)C(N)=O)cc(CSc2nc3ccccc3s2)c1O | 0.785% (inactive)
43 | CC(=O)O[C@@H]1c2c(ccc3ccc(=O)oc23)OC(C)(C)[C@@H]1OC(=O)CC(C)C | -2.35% (inactive)
44 | Cc1cnc(CNC(=O)c2c(=O)c3ccc(N4CCCN(C)CC4)nc3n3c2sc2ccccc23)cn1 | -82.2% (active)
45 | CC(=O)Nc1cccc(-n2c(=O)n(C3CC3)c(=O)c3c(Nc4ccc(I)cc4F)n(C)c(=O)c(C)c32)c1 | 19.3% (inactive)
46 | COc1cccc([C@H](O)C2CCN(CCc3ccc(F)cc3)CC2)c1OC | 11% (inactive)
47 | NS(=O)(=O)c1cc2c(cc1Cl)NC(C(Cl)Cl)NS2(=O)=O (centres undefined) | 13.1% (inactive) and 33% (inactive)
48 | CC(=O)c1cnc2ccc(-c3cc(Cl)c(O)c(Cl)c3)nc2c1NC1CCC(CN(C)C)CC1 (centres undefined) | -87.5% (active)
49 | Nc1cccc2c(=O)[nH][nH]c(=O)c12 | 7.31% (inactive)
50 | Nc1c[n+](N2CCOCC2)no1 | 18.8% (inactive)
51 | COc1c(O)cc2oc3cc(O)c(CC=C(C)C)c(O)c3c(=O)c2c1CC=C(C)C | -80.8% (active)
52 | Cn1cnc([N+](=O)[O-])c1Sc1ncnc2nc[nH]c12 | -68.2% (inactive) and -74.1% (active)
53 | O=c1oc2cc(O)ccc2c2oc3cc(O)ccc3c12 | 13.4% (inactive)
54 | O=c1[nH]c(=O)n([C@H]2C[C@H](O)[C@@H](CO)O2)cc1Br | 12.7% (inactive)

Row | Structure (SMILES) | activity change, negative = inhibition
55 | CN([NH2+][O-])C(=O)N[C@@H]1[C@@H](O)[C@H](O)[C@@H](CO)O[C@@H]1O | -1.36% (inactive)
56 | O=C1CCC[C@@H]2[C@@H]3CCC[N+]4([O-])CCC[C@H](CN12)[C@@H]34 (some centres undefined) | -1.57% (inactive)
57 | N[C@@H](C(=O)O)C1=CCC=CC1 | -2.48% (inactive)
58 | C[C@]12CC[C@@H]3c4ccc(O)cc4C[C@@H](CCCCCCCCCS(=O)CCCC(F)(F)C(F)(F)F)[C@H]3[C@@H]1CC[C@@H]2O (some centres undefined) | -83.4% (active)
59 | Cc1ccc(NC2=CC(=O)c3sc(C)nc3C2=O)cc1 | -74.1% (active)
60 | CCn1c(=O)[nH]c2ccccc21 | 10.3% (inactive) and 2.46% (inactive)
61 | Cc1[nH]c(/C=C2\C(=O)Nc3ccc(S(=O)(=O)N(C)c4cccc(Cl)c4)cc32)c(C)c1C(=O)N1CCN(C)CC1 | -35.8% (inactive)
62 | COc1cc(C)c2c(c1C=O)Oc1c(c(C)c(O)c3c1C(O)OC3=O)OC2=O (centres undefined) | -5.42% (inactive)
63 | CNC(=O)CN1CCC(Oc2cc3c(Nc4cccc(Cl)c4F)ncnc3cc2OC)CC1 | -53.4% (inactive)
64 | Cc1c(C(=O)Nc2ccc(N3CCC(N4CCOCC4)CC3)c(C#N)c2)cnn1-c1ccc(Cl)cc1 | -92.1% (active)
65 | CCCCCCCCCCCCCCCCCCCCCCCCC(=O)O | 11.5% (inactive)
66 | C=CC1=C(C(=O)O)N2C(=O)[C@@H](NC(=O)/C(=N/O)c3csc(N)n3)[C@H]2SC1 | 5.5% (inactive)
67 | COc1nc2ccc(Br)cc2cc1[C@@H](c1ccccc1)[C@@](O)(CCN(C)C)c1cccc2ccccc12 | 48% (inactive)
68 | Nc1nc2c(nc(Br)n2[C@@H]2O[C@@H]3COP(=O)(O)O[C@H]3[C@H]2O)c(=O)[nH]1 | 7.36% (inactive)
69 | COc1cc2c(cc1OC)CC(=O)N(CCCN(C)C[C@@H]1Cc3cc(OC)c(OC)cc31)CC2 | 13.9% (inactive)
70 | CC(=O)OC[C@H]1O[C@@](COC(C)=O)(O[C@H]2O[C@H](COC(C)=O)[C@@H](OC(C)=O)[C@H](OC(C)=O)[C@H]2OC(C)=O)[C@@H](OC(C)=O)[C@@H]1OC(C)=O | 4.98% (inactive)
71 | COc1ccc(-c2cc(=O)c3c(O)c(OC)c(O[C@H]4O[C@H](CO[C@@H]5O[C@@H](C)[C@H](O)[C@@H](O)[C@H]5O)[C@@H](O)[C@H](O)[C@H]4O)cc3o2)cc1 | 15.1% (inactive)
72 | Cc1ccc(NC(=O)c2ccc(CN3CCN(C)CC3)cc2)cc1Nc1nc(-c2cccnc2)cs1 | 47.7% (inactive)
73 | CO/N=C(\N)c1ccc(-c2ccc(-c3ccc(/C(N)=N/OC)cc3)o2)cc1 | 86.4% (inactive)
74 | COc1c(OC)c2occc2c2oc(=O)ccc12 | 9.46% (inactive)
75 | O=C(COc1ccc(C(=O)c2ccccc2)cc1)NC1CCN(Cc2ccccc2)CC1 | -17.8% (inactive)
76 | CC(=O)c1c(O)c(C)c(O)c2c1OC1=CC(=O)C(C(C)=O)C(=O)C12C (centres undefined) | -3.87% (inactive)
77 | CN(CCOP(=O)(O)O)C(=N)N | 22.7% (inactive) and 1.51% (inactive)
78 | C[C@]12C[C@H](O)[C@H]3[C@@H](CCC4=CC(=O)CC[C@@]43C)[C@@H]1CC[C@@H]2C(=O)CO | 1.69% (inactive)
79 | CCCCC/C=C\C[C@@H](O)/C=C/C=C/C=C\[C@@H](O)CCCC(=O)O | 7.41% (inactive)
